According to PubChem BioAssay (Tox21):
Values without a mark were called inactive. Results filed as inconclusive are left out. A call without a number means that no potency is given here. Active and inactive are the calls of the source. Unless noted, calls follow the shape of the dose curve; as a rule, active = well fitted curve in the direction sought with a large enough effect in the repeat runs; inconclusive = weak or mixed curves; inactive = no such curve, though single readings can be large; an effect the other way counts as inactive or inconclusive.

What was measured:
[1] = target: Progesterone receptor (Homo sapiens) (UniProt P06401); experiment: qHTS assay to identify small molecule agonists of the progesterone receptor (PR) signaling pathway (AID 1346784; calls by dose curve; also: nearly all actives have a fitted effect of over 30% in size)
Summary of the method: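 PR-UAS-bla HEK 293T cells carrying a UAS-driven beta-lactamase reporter were seeded in medium with 2% charcoal-stripped FBS, preincubated 6 hr at 37C, then exposed to compounds in DMSO for 16 hr; agonism was read by LiveBLAzer B/G FRET fluorescence.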

[2] = target: Progesterone receptor (Homo sapiens) (UniProt P06401); experiment: qHTS assay to identify small molecule antagonists of the progesterone receptor (PR) signaling pathway (AID 1346795; active = well fitted inhibition curve with a large enough effect in the signal ratio in the repeat runs, not every such curve was filed as active; the % refers to the signal ratio)
Summary of the method: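 PR-UAS-bla HEK293T cells carrying a UAS-driven beta-lactamase reporter were plated in medium with 2% charcoal-stripped FBS and rested 6 hr at 37C. Compounds were added with 1 nM R5020 (final) for 16 hr, then FRET substrate loaded 2 hr at room temperature.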

[3] = qHTS assay to identify small molecule antagonists of the progesterone receptor (PR) signaling pathway - cell viability counter screen (AID 1346798); also: series mostly up to about 92 µM; nearly all actives have a fitted effect of over 50% in size
Summary of the method: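 PR-UAS-bla HEK293T cells in medium with 2% charcoal-stripped FBS were treated with compounds plus R5020 for 16 hr at 37C. Cell viability was then read by CellTiter-Glo luminescence after 30 min at room temperature in the same wells.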

[4] = qHTS assay to identify small molecule agonists of the progesterone receptor (PR) signaling pathway - cell viability counter screen (AID 1346799; calls by dose curve; also: nearly all actives have a fitted effect of over 45% in size)
Summary of the method: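 PR-UAS-bla HEK293T cells, 3,000 per well in medium with 2% charcoal-stripped FBS, were preincubated 6 hr at 37C, then exposed to compounds for 16 hr; viability was read as CellTiter-Glo luminescence after 30 min at room temperature.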

[5] = qHTS assay to identify small molecule antagonists of the TGF-beta/Smad signaling pathway - cell viability counter screen (AID 1346824); also: nearly all actives have a fitted effect of over 50% in size
Summary of the method: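 SBE-bla HEK 293T cells, incubated overnight, then compound plus 0.25 ng/mL TGF-beta1 (stock added) for 5 hr at 37 C. Viability was read in the same wells by CellTiter-Glo luminescence after 30 min at room temperature.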

[6] = qHTS assay to identify small molecule agonists of the TGF-beta/Smad signaling pathway - cell viability counter screen (AID 1346829); also: top concentration of the series differs between compounds; nearly all actives have a fitted effect of over 45% in size
Summary of the method: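 In parallel with the Smad reporter read, viability of HEK 293T cells stably carrying SBE-bla is quantified by ATP luminescence following 5 hr compound treatment.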

[7] = target: Thyrotropin-releasing hormone receptor (Homo sapiens) (UniProt P34981); experiment: qHTS assay to identify small molecule antagonists of the thyrotropin-releasing hormone receptor (TRHR) signaling pathway (AID 1346877; active = well fitted inhibition curve with a large enough effect in the repeat runs, not every such curve was filed as active; also: series mostly up to about 51 µM)
Summary of the method: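 Antagonism is measured as suppression of the calcium response to 1 nM TRH in TRHR-HEK293 cells that have been dye-loaded for 2 h at 37 °C after overnight plating. Each compound is tested at 15 concentrations in triplicate.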

[8] = target: Thyrotropin-releasing hormone receptor (Homo sapiens) (UniProt P34981); experiment: qHTS assay to identify small molecule agonists of the thyrotropin-releasing hormone receptor (TRHR) signaling pathway (AID 1346891; calls by dose curve; also: series mostly up to about 58 µM)
Summary of the method: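 TRHR-expressing HEK293 cells were plated 18 h at 37 °C/5% CO2, loaded with calcium dye 2 h at 37 °C, then given compound in DMSO; fluorescence was read kinetically for 3 min at 1 s intervals.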

[9] = Human pregnane X receptor (PXR) small molecule agonists, qHTS cell viability counter screen (AID 1346977); also: nearly all actives have a fitted effect of over 50% in size
Summary of the method: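 PXR-Luc HepG2 cells in medium with 5% charcoal-stripped FBS were pre-incubated 5hr, then exposed to compounds for 24hr at 37C. Viability was read in the same wells by CellTiter-Fluor fluorescence, reagent added after 23hr with a 1hr incubation.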

[10] = Caspase-3/7 induction in CHO-K1 cells by small molecules, qHTS assay (AID 1346980); also: nearly all actives have a fitted effect of over 15% in size
Summary of the method: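 Wild-type CHO-K1 cells exposed to compounds for 17hr at 37 C, 5% CO2. Caspase-3/7 activity then measured by Caspase-Glo 3/7 luminescence after 30min at room temperature.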

[11] = Caspase-3/7 induction in HepG2 cells by small molecules, qHTS cell viability counter screen (AID 1346981); also: series mostly up to about 92 µM; nearly all actives have a fitted effect of over 30% in size
Summary of the method: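 Cell viability is measured as a cytotoxicity counter screen alongside the Caspase-Glo 3/7 readout in identical wells. Wild-type HepG2 cells are treated with test compounds for 16 hr at 37 C before CellTiter-Fluor addition and a 1-hr incubation.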

[12] = Caspase-3/7 induction in HepG2 cells by small molecules, qHTS assay (AID 1346978); also: nearly all actives have a fitted effect of over 15% in size
Summary of the method: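 Wild-type HepG2 cells, 2,000/well, settled 5 hr at 37 C and 5% CO2, then compound-treated for 17 hr; caspase-3/7 activity read by luminescent Caspase-Glo 3/7 after 30 min at room temperature.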

[13] = Caspase-3/7 induction in CHO-K1 cells by small molecules, qHTS cell viability counter screen (AID 1346979); also: nearly all actives have a fitted effect of over 35% in size
Summary of the method: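 Wild-type CHO-K1 cells were seeded at 1,500 per well, rested 5hr at 37 C, then exposed to compounds in DMSO. After 16hr, CellTiter-Fluor reagent was added and fluorescence read 1hr later as the viability measure.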

[14] = target: Nuclear receptor subfamily 1 group I member 2 (Homo sapiens) (UniProt O75469); experiment: Human pregnane X receptor (PXR) small molecule agonists, qHTS assay (AID 1346982); also: nearly all actives have a fitted effect of over 35% in size
Summary of the method: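 Cells: HepG2 stably carrying PXR-Luc. Medium held 5% charcoal-stripped FBS. Compounds in DMSO added after 5 hr plating, incubated 24 hr, then luminescence quantified with ONE-Glo.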

[15] = target: Cytochrome P450 2D6 (Homo sapiens) (UniProt P10635); experiment: Cytochrome P450 Family 2 Subfamily D Member 6 (CYP2D6) small molecule antagonists: luciferase reporter qHTS assay (AID 1671196); also: nearly all actives have a fitted effect of over 50% in size; also: potency is read from the fitted curve at half-maximal effect
Summary of the method: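 Enzyme and proluciferin substrate were first combined with test chemical for 10 min at room temperature. Adding NADPH regeneration solution started a 1 h reaction, stopped with luciferin detection reagent and read by luminescence 20 min later.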

[16] = target: Cytochrome P450 2C19 (Homo sapiens) (UniProt P33261); experiment: Cytochrome P450 Family 2 Subfamily C Member 19 (CYP2C19) small molecule antagonists: luciferase reporter qHTS assay (AID 1671197); also: nearly all actives have a fitted effect of over 65% in size; also: potency is read from the fitted curve at half-maximal effect
Summary of the method: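 Compounds were tested on CYP2C19 activity via proluciferin conversion to luciferin. The 37C, 1 h reaction followed NADPH addition; detection reagent stopped it.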

[17] = qHTS assay to identify small molecule agonists of the TGF-beta/Smad signaling pathway (AID 1346859; active = well fitted activation curve with a large enough effect in the signal ratio in the repeat runs, not every such curve was filed as active; the % refers to the signal ratio; also: series mostly up to about 77 µM)
Summary of the method: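 HEK 293T cells stably carrying a beta-lactamase reporter driven by the Smad binding element were seeded overnight, exposed to DMSO-dissolved compounds for 5 hr at 37 C, 5% CO2, then loaded with FRET substrate for 2 hr at room temperature.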

[18] = target: Nuclear receptor subfamily 1 group I member 2 (Rattus norvegicus) (UniProt Q9R1A7); experiment: Rat pregnane X receptor (rPXR) activation by small molecules, qHTS assay (AID 1346983); conditions: rPXR luciferase reporter cells, One-Glo luminescence, 24 h; max activation: hits give high values; also: nearly all actives have a fitted effect of over 20% in size
Summary of the method: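 Cell-based rPXR activation assay: rPXR cells, 2,000 per well, rested 5hr at 37 C, then exposed to compounds in DMSO for 24 hr at 37 C. Luciferase activity read by One-Glo luminescence after 30 min at room temperature.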

[19] = target: Nuclear receptor subfamily 1 group I member 2 (Homo sapiens) (UniProt O75469); experiment: CYP3A4 induction through human pregnane X receptor (PXR) by small molecules, qHTS assay (AID 1346984); also: nearly all actives have a fitted effect of over 40% in size
Summary of the method: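 Quantitative HTS in DPX-2 cells, i.e. HepG2 transfected with PXR response element and CYP3A4-promoter luciferase. Compounds in DMSO incubated 24hr at 37C; then P450-Glo CYP3A4 substrate, 3uM final, 3hr; One-Glo luminescence.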

[20] = target: Nuclear receptor subfamily 1 group I member 2 (Homo sapiens) (UniProt O75469); experiment: Human pregnane X receptor (PXR) activation by small molecules, qHTS assay (AID 1346985); also: nearly all actives have a fitted effect of over 40% in size
Summary of the method: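 DPX-2 cells (HepG2 co-transfected with a PXR response element and a CYP3A4-promoter luciferase construct) were seeded at 2,000 per well, rested 5 hr at 37C, then exposed to DMSO-dissolved compounds for 24 hr. Activation was read as luciferase luminescence.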

Sequence of Nuclear receptor subfamily 1 group I member 2 (Homo sapiens) (O75469 whole entry, looked up): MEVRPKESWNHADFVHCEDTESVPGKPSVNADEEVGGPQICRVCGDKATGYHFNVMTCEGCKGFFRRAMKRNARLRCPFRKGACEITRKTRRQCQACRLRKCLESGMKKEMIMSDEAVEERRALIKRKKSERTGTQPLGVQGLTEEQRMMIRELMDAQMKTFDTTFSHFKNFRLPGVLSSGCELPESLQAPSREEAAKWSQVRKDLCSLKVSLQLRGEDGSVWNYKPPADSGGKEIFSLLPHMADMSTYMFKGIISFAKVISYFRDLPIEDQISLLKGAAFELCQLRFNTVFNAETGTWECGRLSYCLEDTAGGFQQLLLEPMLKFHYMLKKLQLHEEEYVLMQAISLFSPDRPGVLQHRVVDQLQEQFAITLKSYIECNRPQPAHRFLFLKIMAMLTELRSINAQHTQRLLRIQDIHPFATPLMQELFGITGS
Sequence of Cytochrome P450 2C19 (Homo sapiens) (P33261 whole entry, looked up): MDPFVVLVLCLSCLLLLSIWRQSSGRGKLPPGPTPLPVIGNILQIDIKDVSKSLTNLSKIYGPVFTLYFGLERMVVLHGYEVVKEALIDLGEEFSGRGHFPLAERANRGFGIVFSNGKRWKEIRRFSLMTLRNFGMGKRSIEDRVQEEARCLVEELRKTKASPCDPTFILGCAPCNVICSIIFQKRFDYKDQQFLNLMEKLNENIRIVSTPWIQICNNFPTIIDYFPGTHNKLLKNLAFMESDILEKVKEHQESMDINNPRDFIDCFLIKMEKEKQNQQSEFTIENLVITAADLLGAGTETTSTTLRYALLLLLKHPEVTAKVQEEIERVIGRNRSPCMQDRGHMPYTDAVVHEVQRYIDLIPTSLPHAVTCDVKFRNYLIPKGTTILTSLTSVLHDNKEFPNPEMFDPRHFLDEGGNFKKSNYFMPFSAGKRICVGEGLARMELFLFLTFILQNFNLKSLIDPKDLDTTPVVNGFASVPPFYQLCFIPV
Sequence of Thyrotropin-releasing hormone receptor (Homo sapiens) (P34981 whole entry, looked up): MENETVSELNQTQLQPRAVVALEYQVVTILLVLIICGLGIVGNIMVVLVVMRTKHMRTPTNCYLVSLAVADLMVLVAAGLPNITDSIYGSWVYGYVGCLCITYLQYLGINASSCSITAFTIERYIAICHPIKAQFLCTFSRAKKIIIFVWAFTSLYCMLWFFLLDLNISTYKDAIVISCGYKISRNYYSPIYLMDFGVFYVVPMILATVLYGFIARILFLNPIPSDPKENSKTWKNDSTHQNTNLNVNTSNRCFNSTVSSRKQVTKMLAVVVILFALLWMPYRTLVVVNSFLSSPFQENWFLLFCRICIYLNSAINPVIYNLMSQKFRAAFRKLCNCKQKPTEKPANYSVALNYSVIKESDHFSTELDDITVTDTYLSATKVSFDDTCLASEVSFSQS
Sequence of Progesterone receptor (Homo sapiens) (P06401 whole entry, looked up): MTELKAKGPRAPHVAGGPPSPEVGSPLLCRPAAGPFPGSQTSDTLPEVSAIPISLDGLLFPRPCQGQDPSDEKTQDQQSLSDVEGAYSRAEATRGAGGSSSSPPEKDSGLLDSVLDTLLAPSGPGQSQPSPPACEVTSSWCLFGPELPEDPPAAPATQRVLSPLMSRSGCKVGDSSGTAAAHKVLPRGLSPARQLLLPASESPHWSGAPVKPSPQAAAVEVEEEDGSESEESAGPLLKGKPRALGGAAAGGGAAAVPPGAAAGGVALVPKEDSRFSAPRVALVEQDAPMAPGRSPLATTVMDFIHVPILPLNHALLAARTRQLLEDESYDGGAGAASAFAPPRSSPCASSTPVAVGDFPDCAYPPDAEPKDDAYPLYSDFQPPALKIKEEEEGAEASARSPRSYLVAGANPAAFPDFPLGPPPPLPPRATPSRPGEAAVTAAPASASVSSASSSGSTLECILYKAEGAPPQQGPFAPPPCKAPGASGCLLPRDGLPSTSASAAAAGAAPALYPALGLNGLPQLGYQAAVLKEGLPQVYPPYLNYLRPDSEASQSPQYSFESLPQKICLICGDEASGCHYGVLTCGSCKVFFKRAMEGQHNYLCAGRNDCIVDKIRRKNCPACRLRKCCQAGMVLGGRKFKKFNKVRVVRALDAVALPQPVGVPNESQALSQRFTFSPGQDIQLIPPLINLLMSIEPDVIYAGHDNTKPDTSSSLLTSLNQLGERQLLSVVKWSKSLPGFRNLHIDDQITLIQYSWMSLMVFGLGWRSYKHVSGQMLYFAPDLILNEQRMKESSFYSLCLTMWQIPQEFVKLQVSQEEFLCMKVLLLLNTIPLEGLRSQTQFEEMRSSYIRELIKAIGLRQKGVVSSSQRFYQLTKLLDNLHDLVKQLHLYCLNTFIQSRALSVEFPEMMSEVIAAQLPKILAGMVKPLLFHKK
Sequence of Cytochrome P450 2D6 (Homo sapiens) (P10635 whole entry, looked up): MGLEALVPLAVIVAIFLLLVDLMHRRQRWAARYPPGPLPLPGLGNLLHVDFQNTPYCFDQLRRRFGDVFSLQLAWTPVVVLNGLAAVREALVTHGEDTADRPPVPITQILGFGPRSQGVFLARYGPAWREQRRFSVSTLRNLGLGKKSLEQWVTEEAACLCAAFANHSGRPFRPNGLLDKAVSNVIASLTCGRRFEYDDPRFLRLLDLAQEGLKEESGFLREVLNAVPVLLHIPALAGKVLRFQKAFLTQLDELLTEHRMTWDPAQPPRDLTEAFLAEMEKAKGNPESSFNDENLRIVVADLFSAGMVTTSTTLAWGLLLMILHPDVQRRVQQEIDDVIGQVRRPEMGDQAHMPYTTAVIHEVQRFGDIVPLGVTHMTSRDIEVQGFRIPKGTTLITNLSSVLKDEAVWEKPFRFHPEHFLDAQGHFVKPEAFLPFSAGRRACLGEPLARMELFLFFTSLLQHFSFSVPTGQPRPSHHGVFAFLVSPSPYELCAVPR
Sequence of Nuclear receptor subfamily 1 group I member 2 (Rattus norvegicus) (Q9R1A7 whole entry, looked up): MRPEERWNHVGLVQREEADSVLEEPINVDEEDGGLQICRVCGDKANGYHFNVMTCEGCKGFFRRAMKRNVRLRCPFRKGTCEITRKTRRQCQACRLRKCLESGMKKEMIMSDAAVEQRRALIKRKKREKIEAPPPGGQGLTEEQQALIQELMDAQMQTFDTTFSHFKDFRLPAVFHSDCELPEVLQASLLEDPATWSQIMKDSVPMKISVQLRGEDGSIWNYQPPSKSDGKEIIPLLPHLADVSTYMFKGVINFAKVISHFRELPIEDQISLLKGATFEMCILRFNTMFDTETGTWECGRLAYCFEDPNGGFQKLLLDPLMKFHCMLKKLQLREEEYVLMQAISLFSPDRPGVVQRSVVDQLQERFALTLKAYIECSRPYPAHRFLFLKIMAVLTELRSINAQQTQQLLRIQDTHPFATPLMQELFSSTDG

Row | SMILES | Potency [1] | Potency [2] | Potency [3] | Potency [4] | outcome [5] | outcome [6] | outcome [7] | outcome [8] | Potency [9] | Potency [10] | Potency [11] | Potency [12] | Potency [13] | Potency [14] | Potency [15] | Potency [16] | outcome [17] | max activation [18] [%] | Potency [19] | Potency [20]
1 | CC(=O)Nc1ccccc1O | inactive | inactive | inactive | inactive | inactive | inactive | inactive | inactive | inactive | inactive | inactive | – | – | – | – | – | – | – | – | –
2 | CC(C)=CCC[C@H](C)CCO | inactive | inactive | inactive | inactive | inactive | inactive | inactive | inactive | inactive | inactive | inactive | inactive | inactive | inactive | inactive | 71 µM (active) | – | – | – | –
3 | CCCCC(CC)COCCC#N (stereo not given) | inactive | inactive | inactive | inactive | inactive | inactive | inactive | inactive | inactive | – | inactive | inactive | inactive | inactive | inactive | inactive | – | – | – | –
4 | Nc1ccc(F)cc1F | inactive | inactive | inactive | inactive | inactive | inactive | – | – | inactive | inactive | inactive | – | inactive | inactive | – | inactive | inactive | – | – | –
5 | O=[N+]([O-])c1cccc(I)c1 | inactive | inactive | inactive | inactive | inactive | inactive | – | – | inactive | inactive | inactive | – | inactive | inactive | inactive | inactive | inactive | – | – | –
6 | CC(CCl)OC(C)CCl (stereo not given) | inactive | inactive | inactive | inactive | inactive | inactive | inactive | inactive | – | inactive | – | inactive | inactive | inactive | inactive | inactive | inactive | – | – | –
7 | CC(C(=O)O)c1ccc(/C=C2\CCCCC2=O)cc1 (stereo not given) | inactive | inactive | inactive | inactive | inactive | inactive | – | – | inactive | – | – | inactive | inactive | – | – | – | inactive | – | – | –
8 | CCCCOC(=O)CC#N | inactive | inactive | inactive | inactive | inactive | inactive | – | – | inactive | inactive | inactive | inactive | – | inactive | 5.27 µM (active) | 7.44 µM (active) | inactive | – | – | –
9 | CCN(CCCCOC(=O)c1ccc(OC)c(OC)c1)C(C)Cc1ccc(OC)cc1 (stereo not given) | inactive | inactive | inactive | – | inactive | inactive | inactive | inactive | inactive | inactive | inactive | inactive | inactive | inactive | – | – | inactive | 3.44 | inactive | inactive
10 | C/C(=C(\CCO)SS/C(CCO)=C(\C)N(C=O)Cc1cnc(C)nc1N)N(C=O)Cc1cnc(C)nc1N | inactive | inactive | inactive | inactive | – | inactive | inactive | inactive | inactive | inactive | – | inactive | – | inactive | inactive | inactive | – | -1.12 | inactive | inactive
11 | CCCCCCCCS | inactive | inactive | inactive | inactive | inactive | inactive | – | – | inactive | inactive | inactive | inactive | inactive | inactive | inactive | inactive | – | – | – | –
12 | CCCCOC(=O)C(C)Oc1ccc(Oc2ccc(C(F)(F)F)cn2)cc1 (stereo not given) | inactive | inactive | inactive | inactive | – | inactive | – | – | inactive | – | inactive | inactive | inactive | inactive | – | 50.2 µM (active) | inactive | – | – | –
13 | CC(C)(O)C(=O)O | inactive | inactive | inactive | inactive | inactive | inactive | – | – | inactive | inactive | inactive | inactive | inactive | inactive | – | inactive | – | – | – | –
